# Experimental data taken from publication PMC7862700, “An all-to-all approach to the identification of sequence-specific readers for epigenetic DNA modifications on cytosine”.
# What was measured:
# Test in all cases: DAPPL (digital affinity profiling via proximity ligation, sequencing); 10 mM Tris-HCl pH 7.5, 50 mM NaCl, 1 mM DTT, 4% glycerol, room temperature, 30 min; GST-TFs on glutathione beads, 16-mer random dsDNA library, 0.1% formaldehyde crosslink after washing; high values mean tight binding
# FEV = molecular target: T1, FEV (Homo sapiens, UniProt Q99581 1-238); details: protein: recombinant; tags: N-terminal GST; dsDNA, one strand shown
# T1 sequence: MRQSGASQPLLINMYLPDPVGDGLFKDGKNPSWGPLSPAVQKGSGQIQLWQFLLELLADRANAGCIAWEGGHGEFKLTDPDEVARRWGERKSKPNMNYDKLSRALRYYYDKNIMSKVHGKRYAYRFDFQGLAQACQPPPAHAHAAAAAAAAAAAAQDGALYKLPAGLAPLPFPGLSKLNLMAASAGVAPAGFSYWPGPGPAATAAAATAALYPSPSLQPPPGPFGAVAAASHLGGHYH
# How it was run: (§1)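 The binding signal reported is, for every hexamer, its read frequency for a factor over its read frequency for the tag-only sample. Reads came from pools of yeast-expressed, GST-fused human transcription factors on glutathione beads, barcoded with DNA and mixed with that sample, which were incubated with 200 nmole of a random double-stranded 16-mer DNA library in Tris/NaCl/DTT/glycerol buffer at room temperature for 30 min. After washing, the pools were crosslinked with 0.1% formaldehyde, proximity-ligated with BsaI/T4 ligase for 1 h at 37 °C, PCR-amplified and sequenced on an Illumina NextSeq500.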
# ETV5 = ETV5 (Homo sapiens, UniProt P41161 1-510); details: protein: recombinant; tags: N-terminal GST; dsDNA, one strand shown
# Sequence of ETV5 (P41161 whole entry): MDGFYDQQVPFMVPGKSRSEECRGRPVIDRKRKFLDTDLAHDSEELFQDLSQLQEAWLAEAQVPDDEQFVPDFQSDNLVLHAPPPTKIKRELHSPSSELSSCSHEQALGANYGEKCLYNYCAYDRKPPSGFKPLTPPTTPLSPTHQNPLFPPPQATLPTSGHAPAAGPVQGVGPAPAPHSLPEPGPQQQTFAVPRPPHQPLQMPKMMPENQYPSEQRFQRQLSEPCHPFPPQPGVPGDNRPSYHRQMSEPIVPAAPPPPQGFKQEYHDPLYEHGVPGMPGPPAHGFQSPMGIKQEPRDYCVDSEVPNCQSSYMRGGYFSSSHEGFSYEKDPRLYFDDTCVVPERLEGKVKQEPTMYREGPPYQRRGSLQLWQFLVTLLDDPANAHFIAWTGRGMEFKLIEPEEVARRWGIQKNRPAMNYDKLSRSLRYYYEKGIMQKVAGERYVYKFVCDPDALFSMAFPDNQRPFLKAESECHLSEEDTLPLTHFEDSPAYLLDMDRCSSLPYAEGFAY
# How it was run: as §1
# HSF1 = HSF1 (Homo sapiens, UniProt Q00613 1-529); details: protein: recombinant; tags: N-terminal GST; chain copies: 3; dsDNA, one strand shown
# Sequence of HSF1 (Q00613 whole entry): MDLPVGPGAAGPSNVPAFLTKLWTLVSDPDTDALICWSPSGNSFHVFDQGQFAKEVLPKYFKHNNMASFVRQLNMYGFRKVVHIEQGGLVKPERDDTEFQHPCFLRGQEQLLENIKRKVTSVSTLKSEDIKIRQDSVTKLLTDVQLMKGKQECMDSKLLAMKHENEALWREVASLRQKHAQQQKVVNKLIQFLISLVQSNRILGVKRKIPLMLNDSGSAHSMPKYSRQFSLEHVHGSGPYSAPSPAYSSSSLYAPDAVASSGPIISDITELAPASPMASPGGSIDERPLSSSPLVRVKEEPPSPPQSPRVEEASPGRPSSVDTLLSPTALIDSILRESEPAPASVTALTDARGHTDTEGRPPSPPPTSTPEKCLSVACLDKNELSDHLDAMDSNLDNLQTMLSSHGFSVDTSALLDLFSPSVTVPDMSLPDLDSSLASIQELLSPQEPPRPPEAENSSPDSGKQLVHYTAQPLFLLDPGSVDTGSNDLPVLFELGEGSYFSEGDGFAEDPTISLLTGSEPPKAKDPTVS
# How it was run: as §1
# SPIC = molecular target: T2, SPIC (Homo sapiens, UniProt Q8N5J4 1-248); details: protein: recombinant; tags: N-terminal GST; dsDNA, one strand shown
# T2 sequence: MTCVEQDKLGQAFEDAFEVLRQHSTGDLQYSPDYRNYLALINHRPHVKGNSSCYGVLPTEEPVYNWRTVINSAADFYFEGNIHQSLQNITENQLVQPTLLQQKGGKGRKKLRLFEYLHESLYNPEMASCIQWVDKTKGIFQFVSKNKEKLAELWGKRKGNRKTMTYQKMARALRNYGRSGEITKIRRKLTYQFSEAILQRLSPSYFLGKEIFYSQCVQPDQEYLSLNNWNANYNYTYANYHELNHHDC
# How it was run: as §1
# ELF4 = ELF4 (Homo sapiens, UniProt Q99607 1-663); details: protein: recombinant; tags: N-terminal GST; dsDNA, one strand shown
# Sequence of ELF4 (Q99607 whole entry): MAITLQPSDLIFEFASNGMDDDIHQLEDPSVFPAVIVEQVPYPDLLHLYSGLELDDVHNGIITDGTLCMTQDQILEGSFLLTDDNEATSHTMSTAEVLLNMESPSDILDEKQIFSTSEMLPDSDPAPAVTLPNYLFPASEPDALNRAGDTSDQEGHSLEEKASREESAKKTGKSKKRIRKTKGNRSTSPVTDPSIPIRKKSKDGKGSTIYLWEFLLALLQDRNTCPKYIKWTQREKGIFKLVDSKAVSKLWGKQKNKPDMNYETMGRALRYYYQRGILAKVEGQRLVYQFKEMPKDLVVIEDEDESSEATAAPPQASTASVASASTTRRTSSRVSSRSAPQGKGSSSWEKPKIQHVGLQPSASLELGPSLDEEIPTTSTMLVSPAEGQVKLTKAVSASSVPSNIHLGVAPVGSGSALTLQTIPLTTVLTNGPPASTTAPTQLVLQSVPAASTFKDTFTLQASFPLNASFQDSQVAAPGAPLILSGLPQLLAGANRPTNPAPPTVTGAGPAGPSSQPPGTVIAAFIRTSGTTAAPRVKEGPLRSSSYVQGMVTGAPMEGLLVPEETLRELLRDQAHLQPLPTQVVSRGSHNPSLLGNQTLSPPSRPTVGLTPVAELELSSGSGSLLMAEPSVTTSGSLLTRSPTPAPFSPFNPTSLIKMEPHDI
# How it was run: as §1
# ELK4 = molecular target: T3, ELK4 (Homo sapiens, UniProt P28324-2 1-405); details: protein: recombinant; tags: N-terminal GST; dsDNA, one strand shown
# T3 sequence: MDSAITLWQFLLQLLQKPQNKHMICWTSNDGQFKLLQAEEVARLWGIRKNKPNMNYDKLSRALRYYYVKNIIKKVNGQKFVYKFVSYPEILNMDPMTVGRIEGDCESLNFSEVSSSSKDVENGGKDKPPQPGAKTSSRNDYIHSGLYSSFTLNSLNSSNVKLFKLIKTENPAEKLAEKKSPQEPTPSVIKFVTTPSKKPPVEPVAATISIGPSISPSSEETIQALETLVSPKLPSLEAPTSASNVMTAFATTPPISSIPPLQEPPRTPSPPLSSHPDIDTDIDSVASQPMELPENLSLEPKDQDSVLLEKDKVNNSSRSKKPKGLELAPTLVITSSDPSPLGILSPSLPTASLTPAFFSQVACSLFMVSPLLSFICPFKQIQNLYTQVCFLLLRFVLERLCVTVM
# How it was run: as §1
# ETV2 = molecular target: T4, ETV2 (Homo sapiens, UniProt O00321 1-342); details: protein: recombinant; tags: N-terminal GST; dsDNA, one strand shown
# T4 sequence: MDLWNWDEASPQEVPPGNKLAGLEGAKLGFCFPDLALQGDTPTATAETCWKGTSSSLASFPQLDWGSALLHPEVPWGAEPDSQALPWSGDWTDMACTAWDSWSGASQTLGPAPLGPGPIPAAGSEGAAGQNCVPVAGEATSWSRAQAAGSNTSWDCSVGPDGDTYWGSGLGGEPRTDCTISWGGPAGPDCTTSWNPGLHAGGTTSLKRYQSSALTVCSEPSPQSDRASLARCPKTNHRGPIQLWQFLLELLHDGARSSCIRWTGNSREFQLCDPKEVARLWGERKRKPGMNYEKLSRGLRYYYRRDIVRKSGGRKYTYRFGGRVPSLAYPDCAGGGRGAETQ
# How it was run: as §1
# ELF3 = molecular target: T5, ELF3 (Homo sapiens, UniProt P78545 1-371); details: protein: recombinant; tags: N-terminal GST; dsDNA, one strand shown
# T5 sequence: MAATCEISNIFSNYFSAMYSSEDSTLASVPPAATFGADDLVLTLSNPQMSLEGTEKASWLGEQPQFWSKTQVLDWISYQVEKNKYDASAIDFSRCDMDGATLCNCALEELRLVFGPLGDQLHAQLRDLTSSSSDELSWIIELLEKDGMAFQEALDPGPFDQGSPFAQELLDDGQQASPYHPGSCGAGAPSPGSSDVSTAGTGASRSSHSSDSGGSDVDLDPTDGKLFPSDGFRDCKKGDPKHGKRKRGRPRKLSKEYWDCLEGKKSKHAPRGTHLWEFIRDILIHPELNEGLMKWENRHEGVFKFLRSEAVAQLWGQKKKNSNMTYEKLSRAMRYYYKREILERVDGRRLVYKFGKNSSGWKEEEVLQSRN
# How it was run: as §1
# ETV1 = ETV1 (Homo sapiens, UniProt P50549 1-477); details: protein: recombinant; tags: N-terminal GST; dsDNA, one strand shown
# Sequence of ETV1 (P50549 whole entry): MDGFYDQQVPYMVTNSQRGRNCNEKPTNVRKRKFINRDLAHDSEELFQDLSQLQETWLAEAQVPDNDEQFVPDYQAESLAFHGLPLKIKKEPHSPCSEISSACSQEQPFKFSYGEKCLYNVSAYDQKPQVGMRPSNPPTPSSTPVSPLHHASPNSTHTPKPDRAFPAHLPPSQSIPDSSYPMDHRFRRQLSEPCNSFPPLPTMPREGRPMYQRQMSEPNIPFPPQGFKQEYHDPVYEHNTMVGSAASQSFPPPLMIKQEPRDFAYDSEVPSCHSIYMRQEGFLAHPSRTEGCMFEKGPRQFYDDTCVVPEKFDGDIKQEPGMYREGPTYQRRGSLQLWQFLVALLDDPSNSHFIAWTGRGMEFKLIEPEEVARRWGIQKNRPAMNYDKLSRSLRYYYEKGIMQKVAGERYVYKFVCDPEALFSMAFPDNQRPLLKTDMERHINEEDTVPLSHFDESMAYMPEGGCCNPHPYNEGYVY
# How it was run: as §1
# ERF = molecular target: T6, ERF (Homo sapiens, UniProt P50548 1-548); details: protein: recombinant; tags: N-terminal GST; dsDNA, one strand shown
# T6 sequence: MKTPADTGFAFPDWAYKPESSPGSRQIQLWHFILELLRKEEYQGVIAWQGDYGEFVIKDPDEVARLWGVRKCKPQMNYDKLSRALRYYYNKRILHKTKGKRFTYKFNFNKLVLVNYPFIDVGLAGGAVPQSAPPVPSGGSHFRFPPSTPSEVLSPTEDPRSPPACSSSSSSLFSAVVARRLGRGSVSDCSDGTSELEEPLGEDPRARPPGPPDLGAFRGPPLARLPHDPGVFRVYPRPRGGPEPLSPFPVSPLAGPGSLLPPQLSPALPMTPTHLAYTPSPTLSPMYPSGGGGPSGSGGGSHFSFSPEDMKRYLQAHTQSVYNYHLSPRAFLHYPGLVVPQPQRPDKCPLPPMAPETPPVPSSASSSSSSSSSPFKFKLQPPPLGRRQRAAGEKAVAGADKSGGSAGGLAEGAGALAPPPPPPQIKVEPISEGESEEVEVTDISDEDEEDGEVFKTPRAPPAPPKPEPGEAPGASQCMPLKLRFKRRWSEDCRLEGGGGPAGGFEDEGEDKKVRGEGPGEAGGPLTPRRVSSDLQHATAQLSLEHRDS
# How it was run: as §1
# ETV3L = molecular target: T7, ETV3L (Homo sapiens, UniProt Q6ZN32 1-361); details: protein: recombinant; tags: N-terminal GST; dsDNA, one strand shown
# T7 sequence: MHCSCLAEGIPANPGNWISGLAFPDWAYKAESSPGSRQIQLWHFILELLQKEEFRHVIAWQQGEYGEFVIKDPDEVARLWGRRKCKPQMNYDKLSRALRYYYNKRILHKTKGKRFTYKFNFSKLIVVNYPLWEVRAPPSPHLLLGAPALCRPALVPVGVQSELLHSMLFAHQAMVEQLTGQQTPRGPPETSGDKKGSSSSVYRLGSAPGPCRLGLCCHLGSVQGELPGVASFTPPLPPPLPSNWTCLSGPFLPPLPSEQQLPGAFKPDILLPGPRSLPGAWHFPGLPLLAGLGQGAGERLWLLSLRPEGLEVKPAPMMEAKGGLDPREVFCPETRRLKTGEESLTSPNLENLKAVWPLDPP
# How it was run: as §1
# ETS2 = molecular target: T8, ETS2 (Homo sapiens, UniProt P15036 1-469); details: protein: recombinant; tags: N-terminal GST; dsDNA, one strand shown
# T8 sequence: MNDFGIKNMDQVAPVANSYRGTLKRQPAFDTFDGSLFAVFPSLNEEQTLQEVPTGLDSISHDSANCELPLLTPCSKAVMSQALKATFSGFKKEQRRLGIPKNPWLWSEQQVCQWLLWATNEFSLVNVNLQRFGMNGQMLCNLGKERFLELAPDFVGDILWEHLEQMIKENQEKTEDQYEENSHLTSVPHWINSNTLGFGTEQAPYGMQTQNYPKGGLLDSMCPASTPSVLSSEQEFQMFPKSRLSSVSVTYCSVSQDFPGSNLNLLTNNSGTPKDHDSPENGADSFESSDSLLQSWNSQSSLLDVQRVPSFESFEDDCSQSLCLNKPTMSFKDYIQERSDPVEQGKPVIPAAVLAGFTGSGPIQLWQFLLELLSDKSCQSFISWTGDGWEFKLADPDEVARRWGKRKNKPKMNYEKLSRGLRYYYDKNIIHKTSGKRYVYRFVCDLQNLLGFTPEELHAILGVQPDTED
# How it was run: as §1
# SPDEF = molecular target: T9, SPDEF (Homo sapiens, UniProt O95238 1-335); details: protein: recombinant; tags: N-terminal GST; dsDNA, one strand shown
# T9 sequence: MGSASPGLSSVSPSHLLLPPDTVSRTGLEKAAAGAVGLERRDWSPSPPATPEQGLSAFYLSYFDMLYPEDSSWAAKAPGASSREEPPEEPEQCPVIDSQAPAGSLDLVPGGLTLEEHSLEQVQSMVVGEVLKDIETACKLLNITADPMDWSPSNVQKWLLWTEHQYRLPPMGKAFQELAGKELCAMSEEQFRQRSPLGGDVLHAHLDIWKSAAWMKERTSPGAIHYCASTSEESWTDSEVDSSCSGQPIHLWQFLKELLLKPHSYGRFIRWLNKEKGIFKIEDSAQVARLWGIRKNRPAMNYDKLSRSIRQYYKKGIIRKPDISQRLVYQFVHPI
# How it was run: as §1
# ETV7 = molecular target: T10, ETV7 (Homo sapiens, UniProt Q9Y603 1-341); details: protein: recombinant; tags: N-terminal GST; dsDNA, one strand shown
# T10 sequence: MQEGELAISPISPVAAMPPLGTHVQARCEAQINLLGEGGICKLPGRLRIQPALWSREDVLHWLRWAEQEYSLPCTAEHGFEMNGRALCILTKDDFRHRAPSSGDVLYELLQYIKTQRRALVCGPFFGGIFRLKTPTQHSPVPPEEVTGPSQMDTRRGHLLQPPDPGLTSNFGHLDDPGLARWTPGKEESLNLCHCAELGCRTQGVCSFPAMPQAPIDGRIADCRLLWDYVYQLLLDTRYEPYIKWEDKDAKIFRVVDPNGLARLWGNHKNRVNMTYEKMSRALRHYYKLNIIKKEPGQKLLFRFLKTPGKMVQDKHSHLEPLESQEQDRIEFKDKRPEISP
# How it was run: as §1
# ELF5 = molecular target: T11, ELF5 (Homo sapiens, UniProt Q9UKW6-2 1-255); details: protein: recombinant; tags: N-terminal GST; dsDNA, one strand shown
# T11 sequence: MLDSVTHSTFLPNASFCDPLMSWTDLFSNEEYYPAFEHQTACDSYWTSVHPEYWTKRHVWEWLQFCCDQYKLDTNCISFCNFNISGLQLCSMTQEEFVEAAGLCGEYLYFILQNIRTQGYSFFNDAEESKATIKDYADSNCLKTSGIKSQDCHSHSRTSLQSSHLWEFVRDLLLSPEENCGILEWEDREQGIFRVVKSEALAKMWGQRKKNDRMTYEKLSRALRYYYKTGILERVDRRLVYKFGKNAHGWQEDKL
# How it was run: as §1
# ETV3 = molecular target: T12, ETV3 (Homo sapiens, UniProt P41162-2 1-143); details: protein: recombinant; tags: N-terminal GST; dsDNA, one strand shown
# T12 sequence: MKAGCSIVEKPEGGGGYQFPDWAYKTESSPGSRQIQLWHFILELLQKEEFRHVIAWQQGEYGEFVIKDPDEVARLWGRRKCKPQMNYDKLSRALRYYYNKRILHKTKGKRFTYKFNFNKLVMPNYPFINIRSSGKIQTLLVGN
# How it was run: as §1
# ETV6 = ETV6 (Homo sapiens, UniProt P41212 1-452); details: protein: recombinant; tags: N-terminal GST; dsDNA, one strand shown
# Sequence of ETV6 (P41212 whole entry): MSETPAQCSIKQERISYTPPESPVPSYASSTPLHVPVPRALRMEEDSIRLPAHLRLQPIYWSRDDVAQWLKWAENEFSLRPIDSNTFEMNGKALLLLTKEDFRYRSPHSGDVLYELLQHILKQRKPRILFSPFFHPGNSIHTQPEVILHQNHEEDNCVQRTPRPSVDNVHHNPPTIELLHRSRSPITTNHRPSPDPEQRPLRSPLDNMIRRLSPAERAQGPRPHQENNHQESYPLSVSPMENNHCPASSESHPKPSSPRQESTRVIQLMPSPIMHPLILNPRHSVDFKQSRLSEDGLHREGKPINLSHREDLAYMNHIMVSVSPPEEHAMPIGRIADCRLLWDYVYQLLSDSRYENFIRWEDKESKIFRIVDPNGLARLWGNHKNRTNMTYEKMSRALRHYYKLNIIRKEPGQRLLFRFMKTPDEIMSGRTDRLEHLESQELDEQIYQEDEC
# How it was run: as §1
sequence,measurement,setting,value
CGATAC,binding signal,FEV,"1.14 fold enrichment (6-mer frequency, TF over GST control)"
same,binding signal,ETV5,"1.13 fold enrichment (6-mer frequency, TF over GST control)"
same,binding signal,HSF1,"1.01 fold enrichment (6-mer frequency, TF over GST control)"
same,binding signal,SPIC,"1.34 fold enrichment (6-mer frequency, TF over GST control)"
same,binding signal,ELF4,"1.25 fold enrichment (6-mer frequency, TF over GST control)"
same,binding signal,ELK4,"1.15 fold enrichment (6-mer frequency, TF over GST control)"
same,binding signal,ETV2,"1.18 fold enrichment (6-mer frequency, TF over GST control)"
same,binding signal,ELF3,"1.14 fold enrichment (6-mer frequency, TF over GST control)"
same,binding signal,ETV1,"1.13 fold enrichment (6-mer frequency, TF over GST control)"
same,binding signal,ERF,"1.2 fold enrichment (6-mer frequency, TF over GST control)"
same,binding signal,ETV3L,"1.18 fold enrichment (6-mer frequency, TF over GST control)"
same,binding signal,ETS2,"1.19 fold enrichment (6-mer frequency, TF over GST control)"
same,binding signal,SPDEF,"1.29 fold enrichment (6-mer frequency, TF over GST control)"
same,binding signal,ETV7,"1.02 fold enrichment (6-mer frequency, TF over GST control)"
same,binding signal,ELF5,"1.1 fold enrichment (6-mer frequency, TF over GST control)"
same,binding signal,ETV3,"1.15 fold enrichment (6-mer frequency, TF over GST control)"
same,binding signal,ETV6,"1.09 fold enrichment (6-mer frequency, TF over GST control)"
